High-throughput results from PubChem BioAssay.
HCV inh: inhibitors of hepatitis C virus infection. Huh7.5.1 HCVcc-Cre infection, luciferase reporter, 44 h. Potency, µM (series often up to 41.8 µM), for inactives: top-dose activity change, negative = inhibition, actives largely listed as inhibitors. hit rate 3.4% among 340,000; active = well fitted inhibition curve with a large enough effect; inconclusive = small, poorly fitted or top-dose-only effect, or another doubt; inactive = no such curve, though single readings can be large or run the other way; also: potency is read from the fitted curve at half-maximal effect; % is scaled to controls: 0 for no effect and ±100 for the full control effect
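Infectious HCVcc-Cre (~0.5 moi) was added to cells just after compound, with cells seeded 4 h earlier at 1,000 per well. Luciferase activity after 44 h culture reported infection; substrate was incubated 15 min at room temperature before reading.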
Marburg entry inh: Marburg virus entry inhibition; Marburg virus pseudotyped entry inhibition, cell reporter; Potency, µM (series often up to 37.8 µM), for the others: top-dose activity change, negative = inhibition, most hits filed as inhibitors; hit rate 1.8% among 300,000; calls by dose curve; tested in HEK293 cells; also: potency is read from the fitted curve at half-maximal effect; % is scaled to controls: 0 for no effect and ±100 for the full control effect
HCMV antiviral: inhibitors of human cytomegalovirus; HFF cells, HCMV-luciferase reporter, 72 h; active compounds read low; activity change, negative = inhibition, % at 57.5 µM; hit rate 4.5% among 410,000; in the data active = activity change below about -60%; inconclusive = no clear call, values can overlap the other calls; inactive = above about -39%; also: % is scaled to controls: 0 for no effect and ±100 for the full control effect
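Human foreskin fibroblasts infected with luciferase-reporter HCMV at MOI 1 PFU/cell, compounds at two doses. Luciferase measured 72 h post infection; normalized to buffer-only basal and Salinomycin (10uM) controls.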
Lassa entry inh: blocks Lassa virus binding to or entry into cells; Potency, µM (top dose mostly 37.9 µM), for inactives: top-dose activity change, negative = inhibition, usual class: inhibitors; hit rate 1.2% among 300,000; Lassa virus pseudotype entry inhibition, cell reporter; AID 540256; calls by dose curve; tested in HEK293 cells; also: potency is read from the fitted curve at half-maximal effect; % is scaled to controls: 0 for no effect and ±100 for the full control effect; nearly all actives have a fitted effect of over 50% in size
FMDV antiviral: blocks foot and mouth disease virus; FMDV antiviral cell-based qHTS; Potency, µM (doses to about 57.9 µM), inactives show at the top dose activity change, negative = inhibition, usual class: inhibitors; hit rate 1.2% among 410,000; AID 1159524; calls by dose curve; tested in HEK293T cells; also: read-out not given here; potency is read from the fitted curve at half-maximal effect; % is scaled to controls: 0 for no effect and ±100 for the full control effect; nearly all actives have a fitted effect of over 45% in size
SARS PLpro yeast: SARS-CoV PLP inhibition in yeast | Potency, µM (top dose mostly 32.9 µM), for inactives: top-dose activity, positive = growth rescue, usual class: activators | S. cerevisiae expressing SARS-CoV PLpro, growth rescue | hit rate 0.19% among 330,000; calls by dose curve; also: potency is read from the fitted curve at half-maximal effect; 0% is about no effect; nearly all actives have a fitted effect of over 55% in size
* hit, by the source's call; ? = inconclusive; nt = not tested or not shown; + = active, no number; ! = a repeat was not active; [ ] = another dose, or the depositor's remark. Hits are enriched below; roughly 8% of the tested compounds scored in any of these assays.

SMILES | HCV inh | Marburg entry inh | HCMV antiviral | Lassa entry inh | FMDV antiviral | SARS PLpro yeast
Cc1nc(-c2cccc(NC(=O)Nc3ccc([N+](=O)[O-])cc3)c2)no1 | nt | nt | -99* | ? | 14µM* | nt
Cc1ccc(C)c(N(C)C(=O)c2cc3c(s2)-c2ccccc2OC3)c1 | nt | 29%[46.1 µM] | 8 | nt | -19% | nt
CN(C)S(=O)(=O)N1CCN(c2ccnc3cc(Cl)ccc23)CC1 | -18% | nt | nt | nt | 0% | 4%
CN(Cc1c[nH]c2ccccc12)C1CCCCC1 | -28% | 0% | -94* | -16% | -10% | -30%
O=C(Nc1ccc(OCc2cc(=O)n3c4c(sc3n2)CCCC4)cc1)c1ccccc1 | nt | 3%[46.1 µM] | -105* | 1%[46.1 µM] | -4% | nt
O=C(Nc1cc(C(F)(F)F)ccc1F)C1CCC1 | 13% | 7%[46.1 µM] | -5 | 10% | -5% | -1%
Cc1cc(C)c(S(=O)(=O)N2Cc3ccccc3-n3nncc3C2)c(C)c1 | nt | nt | ? | nt | 22µM* | nt
CN(Cc1ccccc1)c1nc(N)nc(Cl)c1C=O | 4µM* | ? | -29 | -2% | ? | 2%
CC(=O)c1cccc(NC(=S)Nc2ccn(Cc3cccc4ccccc34)n2)c1 | 11µM* | ? | ? | ? | -7% | 12%
COC(=O)C1=C(c2ccc(F)cc2OCc2ccccc2)C[C@@H]2CC[C@H]1N2C(=O)NCc1ccccc1Cl | ? | nt | -63* | nt | 0% | 1%
CCOc1ccc(NC(=O)C2CCCN(c3nn4cc(-c5ccc(OC)cc5)nc4s3)C2)cc1 (centres undefined) | nt | nt | + | 7%[46.1 µM] | 0% | nt
Cc1cc(N)n2ncc(-c3ccc(Cl)cc3)c2n1 | ? | ? | 261 | 11% | 47% | -23%
COc1cc2c(cc1OC)C1O[C@](CCCCN3C(=O)c4ccccc4C3=O)(C2)Oc2cc(C)n(Cc3ccccc3)c(=O)c21 | nt | -3%[14.2 µM] | nt | nt | nt | 0%[6.58 µM]
CN1CCN(CCCN2c3ccccc3Sc3ccc(C(F)(F)F)cc32)CC1 | 14µM*! | 6.5µM* | -79*! | 13µM* | ? | -3%
COc1ccc2c(c1)C1=C(CC2)C(c2ccc(C)cc2)NC(=S)N1 (centres undefined) | 11µM* | nt | ? | nt | -1% | -5%
COc1cc(C(=O)NC(=S)Nc2ccc(Cc3ccncc3)cc2)cc(OC)c1OC | ? | nt | -24 | nt | -17% | -2%
CCN(CC)CCCNc1ccc2ncn3c4ccc(O)cc4c(=O)c1c23 | ? | ? | -90* | ? | ? | nt
CCOC(=O)c1sc2ccc(S(=O)(=O)N3CCOCC3)cc2c1N | -10% | -20% | -62* | -13% | ? | -3%
Cc1nc2c(C(=O)NCc3ccccc3Cl)cnn2c(C)c1Cc1c(F)cccc1Cl | nt | nt | 0 | ? | 7% | nt
CC(C)CN(C)Cc1c(C(=O)N2CCc3ccccc3C2)nc2ccc(Cl)cn12 | ? | 11µM* | -8 | -5% | -16% | 0%
Nc1ncnc2occ(-c3ccc(NC(=O)Nc4cc(C(F)(F)F)ccc4F)cc3)c12 | nt | nt | nt | 16µM* | nt | nt
COc1cc(Cl)c(CN2CCCC(CO)(Cc3ccccc3F)C2)cc1OC (centres undefined) | -16% | 2.8µM* | -7 | ? | -19% | 7%
O=c1c2ccccc2nc(/C=C/c2ccccc2O)n1-c1ccc(Br)cc1 | nt | nt | -63* | ? | ? | nt
Cc1nc(Oc2ccccc2)c2oc3ccccc3c2n1 | ? | -6% | ? | ? | -20% | -1%
CCN(CC)CCSc1nnc2c3ccccc3n(Cc3ccccc3)c2n1 | 11µM* | nt | ? | nt | -30% | 4%
SMILES | HCV inh | Marburg entry inh | HCMV antiviral | Lassa entry inh | FMDV antiviral | SARS PLpro yeast
Cc1cc(C)n(-c2nc(SCCN3CCOCC3)c3c4c(sc3n2)CCCC4)n1 | 12% | 10%[46.1 µM] | -20 | 13% | -2% | nt
CCOC(=O)c1ccc(NC(=O)CC2C(=O)N(c3cccc(OC)c3)C(=O)N2Cc2ccc(OC)cc2)cc1 (centres undefined) | nt | ? | 17 | -24%[46.1 µM] | -15% | nt
CCCCN(C)C(=O)C1CCN(CCCc2ccccc2)CC1 | 3% | -25% | 18 | 0% | -17% | 11%
CN(C)CCCNC(=O)CCC1CCCCC1 | 8% | 6% | -107* | 14% | -11% | 2%
COC(=O)C1=C(C)OC(N)=C(C#N)[C@H]1c1ccc(OC)c(OC)c1OC | nt | 7% | nt | nt | nt | nt
O=[N+]([O-])c1c(Nc2ccccc2O)ccc2nonc12 | 3% | 25%[46.1 µM] | -29 | 2% | -30% | -7%
C=CCn1c(COc2cccc(C)c2C)nnc1SCC(=O)N1CCN(c2ccccc2)CC1 | ? | ? | ? | 5.6µM* | 18µM* | ?
COC(=O)C1=C(c2ccc(F)cc2OCc2ccccc2)C[C@@H]2CC[C@H]1N2C(=O)N1CCCC1 | 11µM* | nt | -7 | nt | ? | -4%
CC(C)(C(=O)NCc1ccco1)n1cc(NC(=O)c2cncc(Br)c2)cn1 | nt | nt | 5 | nt | nt | nt
CCCCCCn1c(N)c(C(=O)NCCN2CCOCC2)c2nc3ccccc3nc21 | ? | ? | -19 | ? | 11µM* | -7%
COc1cc2c(cc1OC)CN(S(=O)(=O)/C=C/c1ccccc1)CC2 | -3% | ? | -25 | 1.3µM* | -6% | 1%
O=C(C[C@@H]1C/C=C/CC[C@H](Cc2ccc(F)cc2)C(=O)OC[C@@H](Cc2ccccc2)NC1=O)N[C@H](CO)Cc1ccccc1 | ? | nt | -99* | nt | -27% | 0%
CCn1c(/C=C/c2cc(Br)ccc2O)nc2ccccc2c1=O | ? | nt | -93* | nt | ? | 3%
COc1cc(Cl)c(C)cc1NC(=O)CC1Oc2ccccc2NC1=O (centres undefined) | nt | ? | 43 | nt | -18% | nt
CN(C)CC(C)(C)CNC(=O)C1CCN(CCCc2ccccc2)CC1 | 13µM* | nt | 23 | nt | 15% | ?
O=C(COc1ccccc1)NCc1ccccc1 | 15% | 1% | ? | 15% | nt | -4%
CC[C@H](C)[C@@H](CN[C@H](CCCCNC)CNC)NCC1CCCC1 | 10% | nt | ? | nt | -3% | 1%
COC(=O)COc1ccc(-c2nnc(Nc3ccc(O)cc3)c3ccccc23)cc1 | nt | -5%[46.1 µM] | -107* | 19%[46.1 µM] | ? | nt
CCOC(=O)c1c(C)[nH]c(CCC(=O)Nc2cc(Cl)ccc2OC)c1C | nt | nt | -13 | ? | -25% | nt
COc1ccccc1-c1ccnc(-n2ncc(C(=O)NCCc3ccccn3)c2C)n1 | nt | nt | nt | nt | 28% | nt
O=C(Cc1cccs1)N[C@H]1CC[C@@]23CCCN2C(=O)CCC[C@H]3[C@H]1Cc1ccccc1 | nt | nt | -4 | nt | nt | nt
